This is a sample that favours compounds with a hit; in the whole collection about 3.1% have one here.
S1P3 antagonist: S1P3 receptor antagonists, primary screen, cell-based | inhibition, % at 4.98 µM | Sphingosine 1-phosphate receptor 3 (Homo sapiens), Q99500 | CHO S1P3 NFAT-BLA reporter, FRET fluorescence, antagonist mode | hit rate 0.27% among 170,000;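 active means inhibition above the plate cutoff, the mean inhibition of test wells on that plate plus 3 SD, cut at about 28% in these data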;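 further: cells challenged with S1P at its EC80 of 0.8 µM; blue over green emission ratio from cleaved BLA substrate after 4 h stimulation; 0% = S1P-stimulated wells and 100% = unstimulated DMSO-only wells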
EP2 modulator: EP2 receptor modulators, cAMP readout, primary screen, cell-based, HTRF cAMP, PGE2 stimulation. Prostaglandin E2 receptor EP2 subtype (Homo sapiens), P43116. EP2-expressing cells, cAMP HTRF FRET, PGE2 co-stimulation. induction, % at 25 µM. hit rate 0.83% among 260,000. AID 940, 2007;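 active means compounds whose cAMP rise, as percent of the full-agonist control response, exceeds 60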;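 further: rat C6 glioma line stably carrying human EP2 under a CMV promoter; the protocol text gives 20 µM as final concentration; 100% = response of wells given 1 µM PGE2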
EP2 antag: human EP2 receptor antagonists, primary screen, TR-FRET cAMP, C6 glioma cells | C6 glioma cells expressing human EP2; cells stimulated with saturating PGE2 | inhibition, % at 25 µM | hit rate 0.52% among 260,000 | Prostaglandin E2 receptor EP2 subtype (Homo sapiens), P43116;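 active means percent inhibition above 40 after rounding to a whole number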;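 further: rat C6 glioma host cells with rolipram phosphodiesterase inhibitor present; the protocol text gives 20 µM as final concentration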
KCC2 mod: KCC2 cotransporter modulators, thallium flux, primary screen, cell-based, HEK293 KCC2, FluoZin-2 fluorescence, MLSMR | Solute carrier family 12 member 5 (Homo sapiens), Q9H2X9 | KCC2 cells, thallium flux FluoZin-2 fluorescence | B-score of Tl+ flux slope (higher = more flux/activation; lower = inhibition) at 10 µM | hit rate 2.2% among 190,000;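 active means thallium flux slope and its plate-corrected score both differing from the plate sample mean at a set confidence after two filtering rounds, in either direction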;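 further: slope of fluorescence scaled to starting intensity during 10 to 20 s after thallium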
Target sequence (Q9H2X9 whole entry, looked up): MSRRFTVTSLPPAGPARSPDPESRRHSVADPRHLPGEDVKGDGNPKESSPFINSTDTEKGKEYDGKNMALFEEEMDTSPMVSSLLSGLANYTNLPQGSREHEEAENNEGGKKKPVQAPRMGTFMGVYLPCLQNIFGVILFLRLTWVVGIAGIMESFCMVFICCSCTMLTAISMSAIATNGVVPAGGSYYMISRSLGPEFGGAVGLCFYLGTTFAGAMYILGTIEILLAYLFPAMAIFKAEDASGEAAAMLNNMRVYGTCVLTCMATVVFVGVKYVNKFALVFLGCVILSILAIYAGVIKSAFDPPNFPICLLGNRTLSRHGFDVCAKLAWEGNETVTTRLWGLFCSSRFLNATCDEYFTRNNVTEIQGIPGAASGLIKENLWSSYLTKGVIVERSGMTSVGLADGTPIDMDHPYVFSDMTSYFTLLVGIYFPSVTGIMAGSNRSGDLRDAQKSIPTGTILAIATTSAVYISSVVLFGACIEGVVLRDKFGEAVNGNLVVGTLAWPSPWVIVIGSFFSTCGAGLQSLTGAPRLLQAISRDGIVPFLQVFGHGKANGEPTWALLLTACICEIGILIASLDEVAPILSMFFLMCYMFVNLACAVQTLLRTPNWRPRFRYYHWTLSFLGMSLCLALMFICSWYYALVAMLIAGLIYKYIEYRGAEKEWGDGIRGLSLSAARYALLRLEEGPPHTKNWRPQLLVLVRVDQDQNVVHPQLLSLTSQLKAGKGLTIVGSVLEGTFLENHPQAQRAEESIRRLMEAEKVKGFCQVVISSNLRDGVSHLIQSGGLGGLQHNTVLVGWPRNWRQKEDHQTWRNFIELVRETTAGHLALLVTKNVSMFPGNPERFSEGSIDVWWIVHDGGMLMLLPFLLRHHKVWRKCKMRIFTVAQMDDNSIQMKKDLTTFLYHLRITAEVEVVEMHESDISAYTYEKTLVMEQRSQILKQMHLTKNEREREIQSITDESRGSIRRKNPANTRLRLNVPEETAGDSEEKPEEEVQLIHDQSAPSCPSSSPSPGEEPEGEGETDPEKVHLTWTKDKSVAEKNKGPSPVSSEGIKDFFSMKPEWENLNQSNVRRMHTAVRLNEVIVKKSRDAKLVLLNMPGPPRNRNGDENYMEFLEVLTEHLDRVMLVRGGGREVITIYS
The depositor's hits bear a star.

How did O=C(CCc1ccc(S(=O)(=O)N2CCOCC2)cc1)OCc1nc2ccccc2s1 do in these assays?
S1P3 antagonist: 20.3; EP2 modulator: -6.3; EP2 antag: 10.0

Results for Cc1ccc2[nH]c(=O)c(CN(Cc3ccc4c(c3)OCO4)C(=O)Nc3ccc(F)cc3)cc2c1 ?
EP2 modulator: -24.4; EP2 antag: 19.3

Results for O=C(c1nnsc1S(=O)c1ccc(Cl)cc1)N1CCOCC1 (configuration not stated) ?
S1P3 antagonist: -15.8; EP2 modulator: -76.5; EP2 antag: 21.3; KCC2 mod: 1.35

How did CCCCOc1ccc(C2C(=O)N(C3CCCCC3)CC(=O)N2CC2CCCO2)cc1 (configuration not stated) do in these assays?
EP2 modulator: 31.8; EP2 antag: 8.0; KCC2 mod: 0.901

How did C=CCNC(=S)NNC(=O)c1ccc(C)c(Cl)c1 do in these assays?
S1P3 antagonist: 0.7; EP2 modulator: -9.5; EP2 antag: 10.1; KCC2 mod: -0.446

What do the screens show for `Cc1cccc2cc(C(c3nnnn3Cc3ccc(F)cc3)N3CCCCCC3)c(=O)[nH]c12` (configuration not stated)?
EP2 modulator: 67.2*; EP2 antag: 22.2

What do the screens show for `O=C(CSc1n[nH]c(-c2ccco2)n1)NCc1ccccc1`?
EP2 modulator: -27.1; EP2 antag: 11.2

Results for N=C(N)SCc1ccc(Cl)cc1Cl (tested in a mixture with another compound) ?
EP2 modulator: -31.9; EP2 antag: 52.6*

What do the screens show for `O=C(O)c1c2c(c(O)c3c1CN(C1CCCCC1)CO3)OCN(C1CCCCC1)C2`?
EP2 modulator: -3.8; EP2 antag: 60.6*

What do the screens show for `CC(=O)OC[C@]1(OC(C)=O)C[C@@]23CC[C@H]4[C@@](C)(CCC[C@@]4(C)C(=O)O)[C@@H]2CC[C@@H]1C3`?
S1P3 antagonist: -10.1; EP2 modulator: 11.8; EP2 antag: 6.0; KCC2 mod: -0.00405

Results for Brc1ccc(-c2csc(N/N=C/c3ccco3)n2)cc1 ?
S1P3 antagonist: -4.0; EP2 modulator: -38.5; EP2 antag: 12.1; KCC2 mod: -1.36

What do the screens show for `CC(C)CC(=O)/C(=C\c1ccc(Cl)cc1Cl)n1cncn1`?
S1P3 antagonist: -15.7; EP2 modulator: -53.9; EP2 antag: 52.1*; KCC2 mod: 0.269

What do the screens show for `CCS(=O)(=O)c1cc([N+](=O)[O-])c(Br)s1`?
EP2 modulator: -118.7; EP2 antag: 74.2*

Results for COc1cc2ccccc2cc1C1C(C#N)=C(N)Oc2n[nH]c(C)c21 (configuration not stated) ?
EP2 modulator: 2.4; EP2 antag: 10.4

How did COC(=O)[C@H]1CN(C(=O)c2ccc(=O)[nH]n2)C[C@@H]1c1ccc(F)cc1 do in these assays?
EP2 modulator: 4.0

Results for CCn1c(SC(C)C(=O)O)nc2sc3c(c2c1=O)CCC3 (configuration not stated) ?
EP2 modulator: 37.0; EP2 antag: 18.6; KCC2 mod: 26.3*

Results for CC1(C(=O)Nc2ccccc2C(F)(F)F)Cc2ccccc2C(=O)O1 (configuration not stated) ?
EP2 modulator: -14.7; EP2 antag: 11.4

How did O=C(C1=C(O)C(=O)N(Cc2ccco2)C1c1cccnc1)c1cc2ccccc2o1 (configuration not stated) do in these assays?
S1P3 antagonist: -15.7; EP2 modulator: 53.3; EP2 antag: 46.9*; KCC2 mod: -0.389

Results for COc1cc2cc(CN(C3CCCC3)S(=O)(=O)c3ccccc3Cl)c(=O)[nH]c2cc1OC ?
EP2 modulator: 1.2; EP2 antag: 12.4

How did O=C1[C@@H]2[C@H](C(=O)N1CN1CCSCC1)[C@H]1[C@@H]3C=C[C@@H]([C@@H]4C(=O)N(CN5CCSCC5)C(=O)[C@@H]34)[C@@H]21 do in these assays?
EP2 modulator: 14.6; EP2 antag: 45.2*

Results for Cc1ccc(-c2ccc(NC(=O)c3cccs3)cc2)o1 ?
EP2 modulator: -71.2; EP2 antag: 10.6

How did CN1CC(c2ccccc2)C2(SC(=S)N(Cc3ccco3)C2=O)C12C(=O)Nc1ccccc12 (configuration not stated) do in these assays?
EP2 modulator: 60.6*; EP2 antag: 8.7; KCC2 mod: -0.565

Results for Clc1ccc(-c2cc3ccccc3nc2N2CCOCC2)cc1 ?
S1P3 antagonist: 7.8; EP2 modulator: 53.7; EP2 antag: 7.1

Results for CCOc1cc(C2CC(=O)Nc3cc(C)c(C)cc32)ccc1O (configuration not stated) ?
S1P3 antagonist: -13.8; EP2 modulator: 63.6*; EP2 antag: 6.2; KCC2 mod: -0.698

Results for Cc1cc(C)c2nc(SCC(=O)Nc3nc(C)cs3)c(C#N)cc2c1 ?
EP2 modulator: 9.3; EP2 antag: 17.3

How did COc1cc(NC(=O)C2CCN(c3nc(C)cc(C)n3)CC2)cc(OC)c1 do in these assays?
EP2 modulator: -18.2; EP2 antag: 1.2

What do the screens show for `Cc1c(I)c([N+](=O)[O-])nn1CC(=O)NC(C)COc1ccccc1` (configuration not stated)?
EP2 modulator: -49.9; EP2 antag: 9.2

How did CN1C(=O)/C(=C\C(=O)c2cccs2)c2ccccc21 do in these assays?
S1P3 antagonist: -19.2; EP2 modulator: -30.0; EP2 antag: 60.3*; KCC2 mod: 0.667

How did N/C(=N\OC(=O)COc1ccc2ccccc2c1Br)c1ccccn1 do in these assays?
S1P3 antagonist: 4.7; EP2 modulator: 61.6*; EP2 antag: 22.4; KCC2 mod: -0.361

What do the screens show for `Cc1cccc(OCc2n[nH]c(=S)n2-c2ccccc2)c1`?
S1P3 antagonist: -4.5; EP2 modulator: 28.9; EP2 antag: 0.9; KCC2 mod: 0.0885

Results for CCOC(=O)c1cnc(SCC(=O)Nc2sc3c(c2C#N)CCCC3)nc1N ?
EP2 modulator: 29.9; EP2 antag: 26.4

What do the screens show for `Cc1ccc(-n2c(COc3ccccc3)n[nH]c2=S)cc1`?
S1P3 antagonist: -9.6; EP2 modulator: 36.9; EP2 antag: 4.3; KCC2 mod: -0.535

What do the screens show for `CNC(=S)N/N=C1\C(=O)c2cccc3cccc1c23`?
EP2 modulator: -49.4; EP2 antag: 9.8; KCC2 mod: 42.7*

How did CC(C)(C)c1ccc(O)c(CN(Cc2cc(C(C)(C)C)ccc2O)c2ccccc2)c1 do in these assays?
EP2 modulator: 4.7; EP2 antag: 55.3*

Results for CCC(=O)c1c(O)cc(O)cc1O ?
EP2 modulator: 2.4; EP2 antag: 8.8

Results for CCOc1ccc2cc(C#N)c(SCC(=O)N3CCc4ccccc43)nc2c1 ?
EP2 modulator: 31.7; EP2 antag: 14.0

Results for CCCCNC(=S)N/N=C1\C(=O)c2cccc3cccc1c23 ?
EP2 modulator: 13.3; EP2 antag: 6.8; KCC2 mod: 4.97*

Results for NC(=S)N/N=C1/CCSc2ccc3ccccc3c21 ?
S1P3 antagonist: -4.3; EP2 modulator: -36.5; EP2 antag: 2.8; KCC2 mod: 4.35*

Results for Cc1ccc(-c2nnn(CC(=O)NCc3ccc4c(c3)OCO4)n2)cc1 ?
EP2 modulator: 4.6; EP2 antag: 9.3

How did O=C(c1ccccc1)N1CCN(C2CCCCCC2)CC1 do in these assays?
S1P3 antagonist: -22.5; EP2 modulator: -3.5; EP2 antag: 1.8; KCC2 mod: 0.193
